# Assay outcomes as filed in PubChem BioAssay.
# IL1B cytotox – cytotoxicity in IL-1B stimulated HUVEC, primary screen, cytotoxicity control for IL-1B NFkB translocation project, imaging, Hoechst nuclear count, IL-1B stimulus; HUVEC cell count loss; cell count reduction, % at 2 µM; 94,000 tested, 0.41% active; AID 845, 2007;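 active = cell count reduction more than 3 SD above the screen-wide mean, cut at about 70% in these data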;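 note: normalized per plate to untreated control cells as the no-loss baseline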
# NFkB transloc pot – enhancers of NFkB p65 translocation in HUVEC – imaging, IL-1B stimulus, high-content imaging, primary screen | HUVEC IL-1B NFkB p65 nuclear translocation imaging | activation, % at 2 µM | 94,000 tested, 0.3% active;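 active = activation above 40%, about the mean plus 3 SD, also judged a hit on visual image review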;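 note: percent activation is computed from the nuclear over cytoplasmic p65 intensity ratio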
# sEH inhibitor – soluble epoxide hydrolase inhibitors, primary screen, biochemical, human sEH; Bifunctional epoxide hydrolase 2 (Homo sapiens), P34913; recombinant human sEH enzymatic activity assay; inhibition, % at 2 µM; 91,000 tested, 0.34% active; AID 707, 2007; in the data active = inhibition above about 80%
# IL1B NFkB inh – inhibitors of IL-1B driven NFkB p65 nuclear import, primary screen, imaging, HUVEC, IL-1B stimulus, high-content imaging; HUVEC IL-1B NFkB p65 nuclear translocation imaging; inhibition, % at 2 µM; 94,000 tested, 0.43% active;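 active = inhibition above about 30% together with a positive call from visual inspection of the well image, limit read from the data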;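 note: nuclear over cytoplasmic p65 intensity ratio measured by imaging; 0% = IL-1B stimulated DMSO wells and 100% = unstimulated DMSO wells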
# sEH activator – soluble epoxide hydrolase activators, primary screen, biochemical, human sEH | purified human sEH enzymatic activity, activator screen | activation, % at 2 µM | 91,000 tested, 0.04% active; in the data active = activation above about 37%
# Numbers without * were called inactive; nt = no result shown. In the library only some 1.1% were active in any assay of this set; here they are far more common.
SMILES,IL1B cytotox,NFkB transloc pot,sEH inhibitor,IL1B NFkB inh,sEH activator
Cc1ccccc1OCc1nnc2n1CC(C)S2 (centres undefined),-2,-20,-1,20,0
Cc1cc(NC(=O)Cn2cnc3sc(C)c(-c4ccccc4)c3c2=O)no1,-2,17,-5,-17,5
CC(C)CCNC(=O)C(c1ccco1)N(CC1CCCO1)C(=O)Cn1nnc2ccccc21 (centres undefined),-7,19,-10,-19,13
CCn1c(-c2ccc(F)cc2)cnc1SCC(=O)N1CCCCC1C (centres undefined),-6,-19,0,19,2
CCOC(=O)c1[nH]c(C)c(C(=O)Nc2cc(OC)ccc2OC)c1C,80*,-30,-10,30*,10
C=CCn1c2ccccc2c2nnc(SCC(=O)NC(C(=O)OC)C(C)C)nc21 (centres undefined),89*,15,-12,-16,12
Cc1ncsc1CCSc1n[nH]c(=O)n1-c1ccccc1,-160,1,0,-1,1
Cc1csc(Sc2nc3c(c(=O)[nH]c(=O)n3C)n2Cc2ccccc2Cl)n1,16,-31,-22,31*,21
O=C(NCc1ccc(Cl)cc1)c1ccc(Br)o1,-8,8,14,-8,-12
Cc1cc(=O)[nH]c(SCCCOc2ccc(F)cc2)n1,2,3,1,-3,2
C=CCNC(=O)c1onc(CSc2ccccc2CC)c1C(=O)O,-7,16,16,-16,-10
[O-]/[N+](=C\c1ccccc1)[C@@H]1CCCC[C@@H]1/[N+]([O-])=C/c1ccccc1,93*,-12,3,12,-4
CCc1c(C)nc(/N=C(/NC(=O)c2ccccc2)Nc2ccccc2OC)[nH]c1=O,-1,-55,-3,55*,2
CN1CCN(Cc2cc(=O)oc3cc4c(cc23)CCC4)CC1,-12,41*,-3,-41,4
COC(=O)N1CC(=O)N(OC)C1c1ccc(Cl)cc1Cl (centres undefined),-56,14,1,-14,-2
Cc1ccc(CN2CCC(c3nc4ccc(Cl)cc4[nH]3)CC2)cc1,0,-34,-1,34*,4
Cc1nc(Nc2ccc3c(c2)OCCO3)c2oc3ccccc3c2n1,5,87*,-4,-87,6
CC(=O)Nc1ccc(C(=O)N2CCCC2)cc1,-16,7,-1,-7,4
NC(=O)C1(N2CCCCC2)CCN(CC(=O)Nc2ccccc2Sc2ccccc2)CC1,14,-7,-3,7,6
Nc1nc2ccc(O)cc2s1,-33,-35,-4,35*,5
O=C(NCCCO)c1ccc2[nH]c3c(c2c1)CCCC3,-14,83*,-1,-83,-5
CCCc1cc(C(=O)NCC(C)C)no1,-27,3,-3,-3,4
COC(=O)c1sc(S(=O)(=O)N2CCCCC2C(=O)O)c(C(=O)OC)c1C (centres undefined),12,-1,3,1,0
COC(=O)CSc1nnc(CNC(=O)c2ccccc2OC)n1C,-6,-4,9,4,-11
Cc1ncsc1CCSc1nc2ccccc2c(=O)n1C,80*,-27,4,28,-1
SMILES,IL1B cytotox,NFkB transloc pot,sEH inhibitor,IL1B NFkB inh,sEH activator
OC(COCC1COc2ccccc2O1)CN1CCN(c2ccccc2F)CC1 (centres undefined),-5,6,-48,-6,47*
CC(C)C12CN3CC(C(C)C)(CN(C1)C3c1ccccc1O)C2=O (centres undefined),-36,28,8,-28,-8
O=C(NCc1ccc2c(c1)OCO2)c1cc2ncc(Br)cn2n1,14,-9,nt,9,nt
O=C/C(=C\Nc1ccc(Cl)cn1)c1nc2cc(Cl)ccc2o1,-8,50*,-2,-50,4
O=C(NCCC1=CCCCC1)C(c1ccccc1)c1ccccc1,22,8,32,0,-30
CN(C)c1nc(N)nc(CSc2nc3cc(Cl)ccc3o2)n1,8,0,12,0,-9
COc1ccccc1NC(=S)N1CCC(c2nc3cc(C)c(C)cc3[nH]2)CC1,-15,-56,-2,56*,7
